Bioassay records deposited in PubChem BioAssay by National Center for Advancing Translational Sciences (NCATS).
Most compounds without a hit are left out; they make up all but 7.9% or so of the library.
KB-V1 cytotox – qHTS assay for MDR1-selective chemotherapeutics: Primary screen using the drug-selected MDR subline cells KB-V1; KB-V1 MDR cells viability, CellTiter-Glo, 72 h; Potency, µM (top dose mostly 46.1 µM), actives largely listed as cytotoxic; 3.4% of 400,000 active; AID 1347076, 2019; note: % is set by controls: 0 for no effect and ±100 for the full control effect; nearly all actives have a fitted effect of over 60% in size
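KB-V1, DMEM (no phenol red) + 10% FBS; cpd pin-transferred, titration series; 72 h, 37 degrees C; CellTiter-Glo, luminescence. Data normalized, curve-fit.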
SW480 rerep – A quantitative high throughput screen for small molecules that induce DNA re-replication in SW480 colon adenocarcinoma cells; SW480 DNA re-replication, Hoechst DNA content imaging, 48 h; Potency, µM (doses to about 46.1 µM), inactives show top-dose re-replication activation, hits mostly activators; 1.8% of 340,000 active; AID 624297, 2012; note: % of control where 0% means no effect; nearly all actives have a fitted effect of over 55% in size
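SW480 cells exposed to compounds for 48 hr at 37 C, 5% CO2, then Hoechst-stained 40 min. Nuclear DNA content imaged by fluorescence scanning (405 nm excitation, 500-530 nm emission); re-replication scored as increased high-intensity nuclei.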
HT1080-NT tox – qHTS for induction of synthetic lethality in tumor cells producing 2HG: qHTS for the HT-1080-NT fibrosarcoma cell line; HT-1080-NT fibrosarcoma viability, CellTiter-Glo ATP luminescence, 48 h; Potency, µM (series often up to 46.1 µM), for inactives: at the highest dose activity, negative = less viability, actives largely listed as cytotoxic; 1.6% of 360,000 active; AID 686970, 2013;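 note: NT is the 2HG producing partner of a matched IDH1 knockdown line; 0% = DMSO-treated cells and -100% = media-only wells without cells; nearly all actives have a fitted effect of over 55% in size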
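Read-out is CellTiter-Glo luminescence after 10 minutes at room temperature, following 48 hours' compound treatment of HT-1080-NT cells (750 cells/well, RPMI, 5% FBS, 37 degrees C).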
HT1080 IDH1KD tx – qHTS for induction of synthetic lethality in tumor cells producing 2HG: qHTS for the HT-1080-IDH1KD cell line. 2% of 360,000 active. Potency, µM (top dose mostly 46.1 µM), for the others: at the top dose activity, negative = toxicity, actives largely listed as cytotoxic. HT-1080 IDH1 knockdown viability, ATP luminescence, 48 h;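 note: 0% = DMSO wells and -100% = cell-free medium wells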
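% activity derives from luminescence (CellTiter-Glo), normalised to DMSO and no-cell wells. HT-1080-IDH1KD cells, 750/well, had 48 h compound exposure at 37 °C.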
MCF10A rerep – A quantitative high throughput screen for small molecules that induce DNA re-replication in MCF 10a normal breast cells; MCF 10A DNA re-replication, Hoechst nuclear intensity, 48 h; Potency, µM (series often up to 46.1 µM), for inactives: top-dose activity, positive = re-replication, hits mostly activators; 2.9% of 350,000 active; AID 624296, 2012; note: % of control where 0% means no effect; nearly all actives have a fitted effect of over 50% in size
KB-3-1 tox – qHTS assay for MDR1-selective chemotherapeutics: Primary screen using the parental adenocarcinoma cell KB-3-1. 1.4% of 400,000 active. Potency, µM (highest dose often 46.1 µM), usual class: cytotoxic. AID 1347075, 2019. KB-3-1 viability, CellTiter-Glo ATP luminescence, 72 h; note: % is set by controls: 0 for no effect and ±100 for the full control effect; nearly all actives have a fitted effect of over 60% in size
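Luminescent ATP read-out (CellTiter-Glo) measures survival of drug-naive KB-3-1 cells after 72 h compound exposure at 37 °C. Titration series was screened from lowest to highest concentration, with DMSO vehicle plates as background controls.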
The depositor's hits bear a star; i = inactive; ? = inconclusive; · = no result given; [ ] = another dose, or the depositor's remark. Calls come from the whole dose curve; as a rule, active = well fitted curve in the direction sought with a large enough effect; inconclusive = small, poorly fitted or top-dose-only effect, or another doubt; inactive = no such curve, though single readings can be large; an effect the other way counts as inactive or inconclusive. Potency is the fitted concentration of half-maximal effect.

SMILES | KB-V1 cytotox | SW480 rerep | HT1080-NT tox | HT1080 IDH1KD tx | MCF10A rerep | KB-3-1 tox
COc1ccc(CNC(=O)c2ccc3nc(C)c(N(C)Cc4ccc(NC(C)=O)cc4)n3c2)cc1 | i | · | 11.3% | 6.5% | · | i
Cc1ccc(S(=O)(=O)N2c3ccccc3CC2C)cc1 (stereo not given) | i | ? | ? | ? | ? | i
O=C(Nc1ccncc1)c1ccc(NS(=O)(=O)c2cccc(F)c2)cc1 | ? | -5.9% | 4.8% | -11.3% | ? | ?
COc1ccc(/C=N/Nc2cc(C)nc3c(C)cccc23)cc1 | i | 25.9µM* | ? | ? | 18.4µM* | ?
COC(=O)c1sc(N2C(=O)c3oc4ccccc4c(=O)c3C2c2ccc(O)cc2)nc1C (stereo not given) | i | · | · | · | · | ?
CC(=O)Oc1ccc(OC(C)=O)c(SCCCCCN2CCOCC2)c1 | i | ? | ? | ? | 4.11µM* | i
NC(=O)Nc1cc(Cl)ccc1Cl | i | -9.3% | 12.8% | 7.8% | -3.7% | i
Cc1ccc(NC(=O)CS(=O)CC(=O)NCCCc2ccccc2)cc1Cl (stereo not given) | i | 7.31µM* | ? | ? | ? | i
COc1ccc(NS(=O)(=O)c2cccc(NC(=O)CCC(=O)c3ccc(Cl)cc3)c2)cc1 | 18.4µM* | 8.6% | -5.4% | ? | ? | i
Cc1ccc(CNC(=O)CCCN2C(=O)c3cccnc3Oc3ccc(Cl)cc32)cc1 | i | · | · | · | · | i
COc1ccc(NS(=O)(=O)c2cccc(NC(=O)CCC(=O)c3cccs3)c2)cc1 | i | -4.7% | 3.4% | 3.9% | 20.0% | i
Cc1cc(C)cc(OCC(=O)N2N=C(C(F)(F)F)CC2(O)C(C)(C)C)c1 (stereo not given) | ? | 5.0% | 18.4µM* | 16.4µM* | ? | ?
Cc1ccc(N(C)C(=O)Cn2ncc3c([nH]c4ccccc43)c2=O)cc1C | i | · | · | · | · | i
CCCCn1nc(NC(=O)c2cccs2)c2cc3ccccc3nc21 | 25.9µM* | ? | ? | ? | ? | ?
CN(C)CCCN(C(=O)c1ccc(S(=O)(=O)N2CCCC2)cc1)c1nc2ccc(Br)cc2s1 | i | 7.9% | 20.6µM* | 23.1µM* | 1.1% | ?
CCCCCCCCCCCCCCCCCCOC[C@H](COP(=O)([O-])OCC[N+](C)(C)C)OC | · | 21.1µM* | · | · | ? | ·
Brc1ccc(-c2nnc(-c3ccccc3)c(N3CCSCC3)n2)cc1 | ? | -3.3% | -12.5% | -9.8% | 5.9% | i
Cc1cc(C)cc(-n2cccc2/C=C2/C(=N)N3C(=NC2=O)SN=C3S(C)(=O)=O)c1 | i | -50.4% | 18.4µM* | -16.8% | ? | ?
COc1ccc(-c2nnc(NC(=O)c3ccc([N+](=O)[O-])o3)o2)c(OC)c1 | ? | 16.4µM* | -0.6% | -1.6% | 8.2µM* | i
COc1ccc(CC(=O)Nc2cccc(-c3nnc(-c4cccc(C)c4)o3)c2)cc1OC | ? | -3.5%[9.22 µM] | -1.1% | -22.0% | ? | i
CCC(C)Sc1ccc(-c2nc3ccc(C)cn3c2NCc2ccccc2)cc1 (stereo not given) | ? | 22.8% | -12.4% | -10.1% | ? | ?
Cc1ccccc1CN1CCc2nc(Nc3ccc4c(c3)OCCO4)ncc2C1 | i | · | · | · | · | ?
CC(C)Oc1ccc(C(=O)N2CCN(CCc3ccccn3)CC2)cc1 | i | · | · | · | · | i
Nc1cc(S(=O)(=O)Nc2ccccc2Cl)ccc1N1CCOCC1 | i | -2.1% | -6.9% | 1.4% | 0.4% | ?
Cc1cc(C)c(S(=O)(=O)Oc2ccccc2[N+](=O)[O-])c(C)c1 | 14.6µM* | 20.6µM* | ? | ? | 6.51µM* | i
SMILES | KB-V1 cytotox | SW480 rerep | HT1080-NT tox | HT1080 IDH1KD tx | MCF10A rerep | KB-3-1 tox
O=S(=O)(Nc1cccc(-c2cn3cccnc3n2)c1)c1ccc(F)cc1 | 20.6µM* | -1.9% | -1.3% | -1.7% | -0.2% | i
O=C(CCl)NCCCCCCCCCNC(=O)CCl | ? | ? | 16.4µM* | 14.6µM* | ? | ?
Cc1cn(C)c(CC(=O)NCc2ccccc2Cl)c1C(=O)O | i | · | · | · | · | i
O=C(CNC(=O)c1ccccc1Br)N/N=C/c1cc(Br)ccc1O | i | 7.31µM* | ? | ? | ? | i
Cc1ccccc1N1C(N)=NC(N)=NC1(C)C | i | -3.2% | 8.8% | 13.2% | -2.1% | i
CNS(=O)(=O)c1cc(-c2nn3c(C)nnc3c3ccccc23)ccc1C | i | · | · | · | · | i
COc1ccc(-c2noc(CSc3nnc(-c4ccncc4)n3-c3ccc(OC)cc3)n2)cc1 | i | · | · | · | · | ?
Cc1ccc(SCC(=O)Nc2ccc(-c3nc4ccccc4[nH]3)cc2)cc1 | i | 8.2% | -10.5% | -3.1% | 13µM* | i
Cc1ccc(-c2c3c(=O)n(C)c(=O)n(C)c3cn2Cc2ccccn2)cc1 | i | -6.5% | 1.7% | -0.4% | -2.1% | i
COc1ccc(S(=O)(=O)Nc2ccccc2C(N)=O)cc1OC | i | 6.51µM* | 27.2% | 4.2% | -7.3% | i
O=C(Nc1ccc(Br)c2cccnc12)c1cccc2ccccc12 | i | · | · | · | · | i
O=[N+]([O-])c1ccccc1C=NNC(=S)NN=Cc1ccccc1[N+](=O)[O-] | ? | 20.6µM* | ? | ? | 18.4µM* | ?
CCc1ccc(NC(=O)CC(c2cc(OC)c(OC)c(OC)c2)N2Cc3ccccc3C2=O)cc1 (stereo not given) | i | · | · | · | · | i
COC(=O)c1cc(OC)c(OC)cc1NC(=O)c1ccc2c(c1)CCN2S(=O)(=O)c1ccccc1 | i | · | · | · | · | i
Cc1cc(C)n(-c2nc(NC(C)(C)C)nc(NC(C)(C)C)n2)n1 | i | -0.2% | 10.5% | 3.7% | -4.8% | i
CCOc1ccc(C(=O)Nc2cc(-c3nc4ccccc4[nH]3)ccc2Cl)cc1[N+](=O)[O-] | ? | ? | ? | 18.4µM* | ? | i
CCN(CC)S(=O)(=O)c1ccc(NC(=O)CSc2nnc3c(n2)[nH]c2ccccc23)cc1 | · | · | 12.6µM* | 22.4µM* | · | ·
